# Data from PubChem BioAssay (NCATS).
# Records with an inconclusive call do not appear. The source made the active and inactive calls. Calls follow the shape of the dose curve; as a rule, active = well fitted curve in the direction sought with a large enough effect; inconclusive = small, poorly fitted or top-dose-only effect, or another doubt; inactive = no such curve, though single readings can be large; an effect the other way counts as inactive or inconclusive.
# Experiment: qHTS of pediatric cancer cell lines to identify multiple opportunities for drug repurposing: Primary screen for RD cells (AID 1347104);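 also: plate controls were DMSO for no effect and bortezomib for full effect; nearly all actives have a fitted effect of over 55% in size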
# Details: RD rhabdomyosarcoma viability, CellTiter-Glo luminescence, 48 h; series mostly up to 46 µM; activity change, negative = cytotoxic: at the top concentration
# In short: (§1)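 Readout: CellTiter-Glo luminescence, 48 h treatment. Controls DMSO (neutral) and bortezomib 2.3 µM final (positive). Potency and efficacy taken from primary-screen concentration-response curves.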
row,Compound,"activity change, negative = cytotoxic"
1,Cc1cc(C)c(NC(=O)CN(CC(=O)O)CC(=O)O)c(C)c1Br,10.4% (inactive)
2,CCOC(=O)c1cccnc1,13.9% (inactive)
3,COc1cc(O)cc(O)c1,5.27% (inactive)
4,O=C(O)[C@@H]1[C@H]2C[C@H]3c4[nH]c5ccccc5c4CCN3C[C@@H]2CC[C@@H]1O,4.72% (inactive)
5,CC(C)NC[C@@H](O)COc1ccc(CC(N)=O)cc1,4.8% (inactive)
6,Cc1cc(NC(=O)C2=C(O)c3ccccc3S(=O)(=O)N2C)no1,2.66% (inactive)
7,CCCOC(=O)c1ccc(N)cc1,-13.7% (inactive)
8,CC(=O)Nc1cccc(O)c1,4.09% (inactive)
9,CCc1nnc(NS(=O)(=O)c2ccc(N)cc2)s1,4.6% (inactive)
10,COc1cc(C(=O)NCCCCCC(=O)O)cc(OC)c1OC,7.17% (inactive)
11,CC(C)=CCC/C(C)=C/CO,11.3% (inactive)
12,CC(=O)SC[C@@H](Cc1ccccc1)C(=O)NCC(=O)OCc1ccccc1,0.804% (inactive)
13,NCC1CCC(C(=O)Oc2ccc(CCC(=O)O)cc2)CC1 (stereo unspecified),13.3% (inactive)
14,CN[C@@H]1[C@H](O)[C@H](NC)[C@H]2O[C@@]3(O)C(=O)C[C@@H](C)O[C@H]3O[C@@H]2[C@H]1O,14.9% (inactive)
15,CC[N+](C)(CC)CCOC(=O)C1c2ccccc2Oc2ccccc21,7.95% (inactive)
16,O=C(NCN1CCOCC1)c1cnccn1,-8.05% (inactive)
17,O=C(O)c1cc(=O)c2ccccc2o1,16.1% (inactive)
18,COc1ccc(-c2cc(=O)c3c(O)cc(O[C@@H]4O[C@H](CO[C@@H]5O[C@@H](C)[C@H](O)[C@@H](O)[C@H]5O)[C@@H](O)[C@H](O)[C@H]4O)cc3o2)cc1O,10.3% (inactive)
19,CN1CC(=O)NC1=N,14% (inactive)

row,Compound,"activity change, negative = cytotoxic"
1,CC(=O)OCC(=O)[C@@]1(O)CC[C@H]2[C@@H]3CCC4=CC(=O)C=C[C@]4(C)[C@@]3(F)[C@@H](O)C[C@@]21C,2.14% (inactive)
2,NS(=O)(=O)c1ccc(C(=O)O)cc1,11.7% (inactive)
3,CCN(CC)S(=O)(=O)c1ccc(C(=O)O)cc1,1.88% (inactive)
4,O=C(O)CNC(=O)c1ccccc1I,0.179% (inactive)
5,O=C(Cn1ccnc1[N+](=O)[O-])NCc1ccccc1,1.02% (inactive)
6,O=C(O)COC(=O)Cc1ccccc1Nc1c(Cl)cccc1Cl,9.75% (inactive)
7,CN1C(C)(C)CCCC1(C)C,-3.07% (inactive)
8,C[n+]1ccccc1/C=N/O,15.7% (inactive)
9,NC(=O)CC[C@@H](N)C(=O)O,4.84% (inactive)
10,Cc1cccc(C)c1NC(=O)CC12CCCN1CCC2,5.86% (inactive)
11,NS(=O)(=O)c1cc(C2(O)NC(=O)c3ccccc32)ccc1Cl (stereo unspecified),15.9% (inactive)
12,O=C(/C=C/c1ccc(O)c(O)c1)O[C@@H]1C[C@@](OC(=O)/C=C/c2ccc(O)c(O)c2)(C(=O)O)C[C@@H](O)[C@@H]1O,7.1% (inactive)
13,C=CCNC(N)=S,3.74% (inactive)
14,COc1nccnc1NS(=O)(=O)c1ccc(N)cc1,0.839% (inactive)
15,CN[C@@H]1[C@@H](O)[C@@H](O[C@@H]2[C@H](O)[C@H](O[C@H]3OC(CN)=CC[C@H]3N)[C@@H](N)C[C@H]2N)OCC1(C)O (stereo partly specified),13.1% (inactive)
16,CO[C@@]1(NC(=O)C(C(=O)O)c2ccc(O)cc2)C(=O)N2C(C(=O)O)=C(CSc3nnnn3C)CO[C@@H]21 (stereo partly specified),16.9% (inactive)
17,O=C(O)c1ccccc1C(=O)Nc1ccc(S(=O)(=O)Nc2nccs2)cc1,-14.6% (inactive)
18,CN1C(=O)CC(c2ccccc2)C1=O (stereo unspecified),3.63% (inactive)
19,CCCCCCCCCCOc1cc2c(=O)c(C(=O)OCC)c[nH]c2cc1OCC,5.98% [at 4.84 µM] (inactive)

# Experiment: qHTS of pediatric cancer cell lines to identify multiple opportunities for drug repurposing: Primary screen for MG 63 (6-TG R) cells (AID 1347105); also: % is scaled to controls: 0 for no effect and ±100 for the full control effect; nearly all actives have a fitted effect of over 50% in size
# Details: MG 63 (6-TG R) viability, CellTiter-Glo, 48 h; series mostly up to 46 µM; activity change, negative = cytotoxic: at the top concentration
# In short: as §1
row,Compound,"activity change, negative = cytotoxic"
1,Cc1cc(C)c(NC(=O)CN(CC(=O)O)CC(=O)O)c(C)c1Br,10.4% (inactive)
2,CCOC(=O)c1cccnc1,-27.5% (inactive)
3,COc1cc(O)cc(O)c1,-16.3% (inactive)
4,O=C(O)[C@@H]1[C@H]2C[C@H]3c4[nH]c5ccccc5c4CCN3C[C@@H]2CC[C@@H]1O,-1.72% (inactive)
5,CC(C)NC[C@@H](O)COc1ccc(CC(N)=O)cc1,4.91% (inactive)
6,Cc1cc(NC(=O)C2=C(O)c3ccccc3S(=O)(=O)N2C)no1,-9.99% (inactive)
7,CCCOC(=O)c1ccc(N)cc1,-0.746% (inactive)
8,CC(=O)Nc1cccc(O)c1,-11.5% (inactive)
9,CCc1nnc(NS(=O)(=O)c2ccc(N)cc2)s1,-11.4% (inactive)
10,COc1cc(C(=O)NCCCCCC(=O)O)cc(OC)c1OC,-27.9% (inactive)
11,CC(C)=CCC/C(C)=C/CO,0.154% (inactive)
12,CC(=O)SC[C@@H](Cc1ccccc1)C(=O)NCC(=O)OCc1ccccc1,-2.38% (inactive)
13,NCC1CCC(C(=O)Oc2ccc(CCC(=O)O)cc2)CC1 (stereo unspecified),-19.2% (inactive)
14,CN[C@@H]1[C@H](O)[C@H](NC)[C@H]2O[C@@]3(O)C(=O)C[C@@H](C)O[C@H]3O[C@@H]2[C@H]1O,38.2% (inactive)
15,CC[N+](C)(CC)CCOC(=O)C1c2ccccc2Oc2ccccc21,-18% (inactive)
16,O=C(NCN1CCOCC1)c1cnccn1,-6.34% (inactive)
17,O=C(O)c1cc(=O)c2ccccc2o1,-13.5% (inactive)
18,COc1ccc(-c2cc(=O)c3c(O)cc(O[C@@H]4O[C@H](CO[C@@H]5O[C@@H](C)[C@H](O)[C@@H](O)[C@H]5O)[C@@H](O)[C@H](O)[C@H]4O)cc3o2)cc1O,12.7% (inactive)
19,CN1CC(=O)NC1=N,-21% (inactive)

row,Compound,"activity change, negative = cytotoxic"
1,CC(=O)OCC(=O)[C@@]1(O)CC[C@H]2[C@@H]3CCC4=CC(=O)C=C[C@]4(C)[C@@]3(F)[C@@H](O)C[C@@]21C,-10% (inactive)
2,NS(=O)(=O)c1ccc(C(=O)O)cc1,-0.775% (inactive)
3,CCN(CC)S(=O)(=O)c1ccc(C(=O)O)cc1,-19.5% (inactive)
4,O=C(O)CNC(=O)c1ccccc1I,-2.83% (inactive)
5,O=C(Cn1ccnc1[N+](=O)[O-])NCc1ccccc1,56.5% (inactive)
6,O=C(O)COC(=O)Cc1ccccc1Nc1c(Cl)cccc1Cl,-25.5% (inactive)
7,CN1C(C)(C)CCCC1(C)C,-9.25% (inactive)
8,C[n+]1ccccc1/C=N/O,11% (inactive)
9,NC(=O)CC[C@@H](N)C(=O)O,9.1% (inactive)
10,Cc1cccc(C)c1NC(=O)CC12CCCN1CCC2,7.72% (inactive)
11,NS(=O)(=O)c1cc(C2(O)NC(=O)c3ccccc32)ccc1Cl (stereo unspecified),2.14% (inactive)
12,O=C(/C=C/c1ccc(O)c(O)c1)O[C@@H]1C[C@@](OC(=O)/C=C/c2ccc(O)c(O)c2)(C(=O)O)C[C@@H](O)[C@@H]1O,-7.24% (inactive)
13,C=CCNC(N)=S,-10.2% (inactive)
14,COc1nccnc1NS(=O)(=O)c1ccc(N)cc1,-7.74% (inactive)
15,CN[C@@H]1[C@@H](O)[C@@H](O[C@@H]2[C@H](O)[C@H](O[C@H]3OC(CN)=CC[C@H]3N)[C@@H](N)C[C@H]2N)OCC1(C)O (stereo partly specified),-3.57% (inactive)
16,CO[C@@]1(NC(=O)C(C(=O)O)c2ccc(O)cc2)C(=O)N2C(C(=O)O)=C(CSc3nnnn3C)CO[C@@H]21 (stereo partly specified),5.12% (inactive)
17,O=C(O)c1ccccc1C(=O)Nc1ccc(S(=O)(=O)Nc2nccs2)cc1,-23.5% (inactive)
18,CN1C(=O)CC(c2ccccc2)C1=O (stereo unspecified),-21.9% (inactive)
19,CCCCCCCCCCOc1cc2c(=O)c(C(=O)OCC)c[nH]c2cc1OCC,-13.3% [at 4.84 µM] (inactive)
